Results filed as inconclusive are left out. A call without a number means that no potency is given here. Activity calls are given as the source filed them. Calls follow the shape of the full dose curve.
Potency is read from the fitted curve at half-maximal effect.

Chain of Acetylcholinesterase (Homo sapiens) (P22303 whole entry, looked up): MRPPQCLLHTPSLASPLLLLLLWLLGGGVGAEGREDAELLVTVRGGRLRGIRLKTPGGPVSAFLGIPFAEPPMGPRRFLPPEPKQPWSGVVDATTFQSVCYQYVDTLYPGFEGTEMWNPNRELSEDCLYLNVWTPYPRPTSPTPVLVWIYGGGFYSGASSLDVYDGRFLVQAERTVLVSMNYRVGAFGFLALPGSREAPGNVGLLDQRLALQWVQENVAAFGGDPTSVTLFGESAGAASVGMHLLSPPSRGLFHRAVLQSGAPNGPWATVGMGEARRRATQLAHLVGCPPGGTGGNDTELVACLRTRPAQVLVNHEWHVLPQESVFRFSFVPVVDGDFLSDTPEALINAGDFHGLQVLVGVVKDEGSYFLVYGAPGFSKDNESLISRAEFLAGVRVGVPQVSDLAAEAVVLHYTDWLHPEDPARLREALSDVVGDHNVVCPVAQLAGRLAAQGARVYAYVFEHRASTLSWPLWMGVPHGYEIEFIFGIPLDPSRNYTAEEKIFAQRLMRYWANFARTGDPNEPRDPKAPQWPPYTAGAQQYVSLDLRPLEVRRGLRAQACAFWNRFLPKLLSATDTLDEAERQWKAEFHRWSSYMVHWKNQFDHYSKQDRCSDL

In one assay the target is Acetylcholinesterase (Homo sapiens) (UniProt P22303). Nature of the assay: Acetylcholinesterase (AChE) small molecule antagonists: colormetric cell-based qHTS assay (AID 1347395). Also: nearly all actives have a fitted effect of over 30% in size. As to conditions: SH-SY5Y cells AChE activity, colorimetric (Ellman); series mostly up to 115 µM. In short, it runs like this:
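Quantitative HTS in attached SH-SY5Y cells: 30 min compound exposure, then 90 min with acetylthiocholine and DTNB at 37 C; colour from thiocholine reports AChE activity.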
Background: In qHTS, concentration-response curves come from the screen itself.
In the case of `CCCC(=O)Nc1ccc(O)c(C(C)=O)c1`, the Potency entry is “inactive”.

As for `CC(C)c1ccc2ncccc2c1`, the Potency entry was “inactive”.

Consider `O=S(=O)(O)c1ccc(O)cc1`, for which the Potency entry was “inactive”.

Turning to `CCOc1cccc(-n2cc(C(=O)N3CCN(c4cc(C(=O)O)c5ccccc5c4)CC3)nc2-c2ccc(C)cc2)c1`, the Potency entry was “inactive”.

For `CC1(C)C(=O)N(Cl)C(=O)N1Br`, the Potency entry was “inactive”.

Take `CC(C)(C)C1CCC(O)CC1` (stereo not given): the Potency entry was “inactive”.

Take `CCC(C)(C)CC`: the Potency entry is “inactive”.

For the compound `CC(COc1ccc(C(C)(C)C)cc1)OS(=O)OCCCl` (stereo not given), the Potency entry is “inactive”.

In the case of `O=c1[nH][nH]c2ccccc12`, the Potency result was “inactive”.

For the compound `CC1=C(O)C(=O)OC1C` (stereo not given), the Potency result is “inactive”.

On to `Cc1c(Nc2ncccc2C(=O)O)cccc1C(F)(F)F`, for which the Potency result is “inactive”.

`CC(=O)c1c(C)c([N+](=O)[O-])c(C(C)(C)C)c([N+](=O)[O-])c1C`: the Potency was 79.6 µM (active).

Turning to `CC(C)OC(=O)CCCCC(=O)OC(C)C`, the Potency result was “inactive”.

For `CNCCCCOc1ccccc1Cc1ccccc1`, the Potency result was “inactive”.

As to `COC(=O)c1ccccc1C(=O)O`, the Potency entry was “inactive”.

`Cc1cc(O)c(Cl)cc1C`: the Potency result is “inactive”.

As to `Cc1ccccc1C(=O)Nc1ccc(C(=O)N2CCCC(O)c3cc(Cl)ccc32)c(C)c1` (stereo not given), the Potency result is “inactive”.

As for `CC(=O)OCC(=O)[C@H]1CC[C@H]2[C@@H]3CCC4=CC(=O)CC[C@]4(C)[C@H]3CC[C@]12C`, the Potency result is “inactive”.

As for `CC(C(=O)O)c1cccc(Oc2ccccc2)c1` (stereo not given), the Potency result was “inactive”.

Turning to `CCCCOC(=O)CC#N`, the Potency result is “inactive”.

As for `C=CCSSCCC`, the Potency entry is “inactive”.

On to `C/C(=C\c1ccc(C(=O)O)cc1)c1ccc2c(c1)C(C)(C)CCC2(C)C`, for which the Potency result was “inactive”.

As to `C/C=C(C)/C=C/C=C(C)C`, the Potency entry was “inactive”.

For `C[C@]12CC[C@@H]3c4ccc(O)cc4CC[C@H]3[C@@H]1CC[C@H]2O`, the Potency result is “inactive”.

`CC(C)=CC(C)(C)C`: the Potency entry was “inactive”.

In the case of `OC[C@]1(O)OC[C@@H](O)[C@H](O)[C@@H]1O`, the Potency result is “inactive”.

As to `CC/C=C\C/C=C\C/C=C\CCCCCCCC(=O)OCC`, the Potency entry is “inactive”.

As for `CCC(=O)O[C@]1(C(=O)SCF)[C@H](C)C[C@H]2[C@@H]3C[C@H](F)C4=CC(=O)C=C[C@]4(C)[C@@]3(F)[C@@H](O)C[C@@]21C`, the Potency entry was “inactive”.

Turning to `CCNC(=O)N1CCN(CCCC(c2ccc(F)cc2)c2ccc(F)cc2)CC1`, the Potency entry was “inactive”.

With `NS(=O)(=O)c1ccccc1OC(F)(F)F`, the Potency result is “inactive”.

On to `O=C1CCCCCCCCCCC1`, for which the Potency entry was “inactive”.

As to `O=C(O)C1(C(=O)O)CCC1.[NH2-].[NH2-].[Pt+2]`, the Potency entry was “inactive”.

As for `CC(C)CCCCCCOC(=O)c1ccc(C(=O)OCCCCCCC(C)C)c(C(=O)OCCCCCCC(C)C)c1`, the Potency result is “inactive”.

In the case of `NCCc1ccc(O)c(O)c1`, the compound was classed as inactive.

As to `C#Cc1cccc(Nc2ncnc3cc(OCCOC)c(OCCOC)cc23)c1`, the Potency entry was “inactive”.

For `CC1(C)SC(C)(C)SC(C)(C)S1`, the Potency result was “inactive”.

As to `CCOCCOCCOCC`, the Potency entry is “inactive”.

Regarding `c1cc(C(c2ccc(OCC3CO3)cc2)C(c2ccc(OCC3CO3)cc2)c2ccc(OCC3CO3)cc2)ccc1OCC1CO1` (stereo not given), the Potency result is “inactive”.

Take `CCCCN(CCC(=O)OCC)C(C)=O`: the Potency entry was “inactive”.

In the case of `CC1=C(C/C=C(\C)CCC[C@H](C)CCC[C@H](C)CCCC(C)C)C(=O)c2ccccc2C1=O`, the Potency entry is “inactive”.

The next assay has the same target. The experiment in a line: Acetylcholinesterase (AChE) small molecule antagonists: enzyme-based qHTS assay (AID 1347397). Also: nearly all actives have a fitted effect of over 55% in size. As to conditions: Potency: AChE enzyme activity inhibition; outcome: AChE enzyme activity inhibition; series mostly up to 115 µM. In a few lines:
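Human recombinant acetylcholinesterase; substrate acetylthiocholine; thiocholine quantified with DTNB (colorimetric). Compound preincubation 30 min RT; reaction 10 min RT.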
For the compound `CCCC(=O)Nc1ccc(O)c(C(C)=O)c1`, the Potency entry is “inactive”.

As for `CC(C)c1ccc2ncccc2c1`, the Potency result is “inactive”.

Regarding `O=S(=O)(O)c1ccc(O)cc1`, the Potency result is “inactive”.

As to `CCOc1cccc(-n2cc(C(=O)N3CCN(c4cc(C(=O)O)c5ccccc5c4)CC3)nc2-c2ccc(C)cc2)c1`, the Potency result was “inactive”.

For the compound `CC1(C)C(=O)N(Cl)C(=O)N1Br`, the Potency result is “inactive”.

Take `CC(C)(C)C1CCC(O)CC1` (stereo not given): the Potency entry was “inactive”.

Regarding `CCC(C)(C)CC`, the Potency entry is “inactive”.

With `CC(COc1ccc(C(C)(C)C)cc1)OS(=O)OCCCl` (stereo not given), the Potency result was “inactive”.

As to `O=c1[nH][nH]c2ccccc12`, the Potency result was “inactive”.

In the case of `CC1=C(O)C(=O)OC1C` (stereo not given), the Potency result is “inactive”.

For the compound `Cc1c(Nc2ncccc2C(=O)O)cccc1C(F)(F)F`, the Potency entry is “inactive”.

For `CC(=O)c1c(C)c([N+](=O)[O-])c(C(C)(C)C)c([N+](=O)[O-])c1C`, the Potency entry is “inactive”.

Take `CC(C)OC(=O)CCCCC(=O)OC(C)C`: the Potency entry is “inactive”.

Regarding `CNCCCCOc1ccccc1Cc1ccccc1`, the Potency entry was “inactive”.

In the case of `COC(=O)c1ccccc1C(=O)O`, the Potency entry is “inactive”.

Take `Cc1cc(O)c(Cl)cc1C`: the Potency entry was “inactive”.

As for `Cc1ccccc1C(=O)Nc1ccc(C(=O)N2CCCC(O)c3cc(Cl)ccc32)c(C)c1` (stereo not given), the Potency result was “inactive”.

As for `CC(=O)OCC(=O)[C@H]1CC[C@H]2[C@@H]3CCC4=CC(=O)CC[C@]4(C)[C@H]3CC[C@]12C`, the Potency entry was “inactive”.

Turning to `CC(C(=O)O)c1cccc(Oc2ccccc2)c1` (stereo not given), the Potency result is “inactive”.

With `CCCCOC(=O)CC#N`, the Potency entry is “inactive”.

For the compound `C=CCSSCCC`, the Potency result is “inactive”.

On to `C/C(=C\c1ccc(C(=O)O)cc1)c1ccc2c(c1)C(C)(C)CCC2(C)C`, for which the Potency entry was “inactive”.

For `C/C=C(C)/C=C/C=C(C)C`, the Potency entry is “inactive”.

With `C[C@]12CC[C@@H]3c4ccc(O)cc4CC[C@H]3[C@@H]1CC[C@H]2O`, the Potency entry is “inactive”.

For the compound `CC(C)=CC(C)(C)C`, the Potency entry is “inactive”.

`OC[C@]1(O)OC[C@@H](O)[C@H](O)[C@@H]1O`: the Potency entry was “inactive”.

With `CC/C=C\C/C=C\C/C=C\CCCCCCCC(=O)OCC`, the Potency entry was “inactive”.

Take `CCC(=O)O[C@]1(C(=O)SCF)[C@H](C)C[C@H]2[C@@H]3C[C@H](F)C4=CC(=O)C=C[C@]4(C)[C@@]3(F)[C@@H](O)C[C@@]21C`: the Potency entry is “inactive”.

Regarding `CCNC(=O)N1CCN(CCCC(c2ccc(F)cc2)c2ccc(F)cc2)CC1`, the Potency entry was “inactive”.

Take `NS(=O)(=O)c1ccccc1OC(F)(F)F`: the Potency result was “inactive”.

Turning to `O=C1CCCCCCCCCCC1`, the Potency entry was “inactive”.

For the compound `O=C(O)C1(C(=O)O)CCC1.[NH2-].[NH2-].[Pt+2]`, the Potency is 21.9 µM (active).

On to `CC(C)CCCCCCOC(=O)c1ccc(C(=O)OCCCCCCC(C)C)c(C(=O)OCCCCCCC(C)C)c1`, for which the Potency entry is “inactive”.

Regarding `NCCc1ccc(O)c(O)c1`, the call was inactive.

Regarding `C#Cc1cccc(Nc2ncnc3cc(OCCOC)c(OCCOC)cc23)c1`, the Potency result was “inactive”.

Take `CC1(C)SC(C)(C)SC(C)(C)S1`: the Potency entry is “inactive”.

`CCOCCOCCOCC`: the Potency result is “inactive”.

As to `c1cc(C(c2ccc(OCC3CO3)cc2)C(c2ccc(OCC3CO3)cc2)c2ccc(OCC3CO3)cc2)ccc1OCC1CO1` (stereo not given), the Potency result is “inactive”.

As to `CCCCN(CCC(=O)OCC)C(C)=O`, the Potency result was “inactive”.

For the compound `CC1=C(C/C=C(\C)CCC[C@H](C)CCC[C@H](C)CCCC(C)C)C(=O)c2ccccc2C1=O`, the Potency entry was “inactive”.

The values are drawn from PubChem BioAssay (Tox21).
